# GPR151 ag = human GPR151 activation | PathHunter beta-arrestin GPR151 cells, luminescence | activation, % at 11.2 µM | Q8TDV0 | AID 1508602 | actives 1% (n = 650,000); in the data active means activation above about 4.9%
# Target sequence (Q8TDV0 whole entry, looked up): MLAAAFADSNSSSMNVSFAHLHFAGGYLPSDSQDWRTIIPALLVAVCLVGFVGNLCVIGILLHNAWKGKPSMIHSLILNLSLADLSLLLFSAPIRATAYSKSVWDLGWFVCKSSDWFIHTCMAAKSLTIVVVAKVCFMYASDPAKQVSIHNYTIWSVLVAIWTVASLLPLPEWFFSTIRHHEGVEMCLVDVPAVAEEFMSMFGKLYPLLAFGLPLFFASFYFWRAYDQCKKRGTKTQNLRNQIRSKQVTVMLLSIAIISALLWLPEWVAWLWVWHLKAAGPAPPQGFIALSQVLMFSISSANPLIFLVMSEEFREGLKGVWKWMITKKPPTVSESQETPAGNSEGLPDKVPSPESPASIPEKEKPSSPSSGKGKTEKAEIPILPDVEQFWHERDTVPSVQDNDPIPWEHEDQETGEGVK
# TEAD-YAP inh = TEAD-YAP interaction inhibition. actives 1.4% (n = 640,000). HEK-TIYL cells, TEAD-Gal4/YAP UAS-luciferase luminescence. inhibition, % at 9.12 µM; in the data active means inhibition above about 32%
# MITF inh = human MITF inhibition, primary screen | O75030 | AlphaScreen MITF homodimerization, bead proximity signal | inhibition, % at 2.6 µM | actives 0.91% (n = 650,000); in the data active means inhibition above about 50%
# FBW7 act = human FBW7 E3 ligase activation, primary screen. normalized activity (activation), % at 26.1 µM. Q969H0. actives 0.13% (n = 650,000). AID 1259310. AlphaScreen FBW7–phospho-cyclin E peptide binding, activator screen; in the data active means normalized activity above about 1.9%;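 further: purified mutant Fbw7 with reduced substrate affinity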
# GPR151 conf act = confirmation of human GPR151 activators; shares compounds with GPR151 ag; GPR151 PathHunter beta-arrestin cells, luminescence, 90 min; % of EA-reagent control over plate median; activation, % at 11.2 µM; 6,700 tested, under 10 active; AID 1508609;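 active means mean percent activation across replicates above the confirmation screen cutoff of 4.91%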
# GPR119 ag = counter-screen for GPR151 activators: effect on human GPR119 | actives 0.3% (n = 6,700) | activation, % at 11.2 µM | GPR119 PathHunter beta-arrestin cells, luminescence, 90 min; 0 = compound-well median, 100 = enzyme-acceptor control | shares compounds with GPR151 ag;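 active means mean percent activation in the counterscreen above 29.09%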;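 further: counterscreen on off-target GPR119 to flag nonselective hits from the GPR151 activator screen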
# Hits are given with their value; 0 = inactive; - = no result shown. Compounds with a hit are over-represented: about 3.5% of the library has one in this group of screens.
SMILES,GPR151 ag,TEAD-YAP inh,MITF inh,FBW7 act,GPR151 conf act,GPR119 ag
CCOc1ccccc1/C=C1\NC(=S)NC1=O,0,0,0,0,-,-
Cc1nn(C)c(C)c1-c1ncc(C(=O)NCc2nc3ccccc3[nH]2)s1,0,0,0,0,-,-
COC(=O)C1=CN(Cc2ccc(F)cc2)C=C(C(=O)OC)C1c1ccccc1Cl,0,0,0,0,-,-
CCOC(=O)C(C)(C)N(Cc1ccccc1Cl)S(=O)(=O)c1ccc(Br)cc1,0,0,0,0,-,-
Cc1cccc(N2CCN(C(=O)c3cccnc3SCc3ccccc3Cl)CC2C)c1 (stereo unspecified),6.8,0,0,0,0,0
COc1ccc(OC)c(-c2cc(C(=O)N/N=C/c3c(C)nn(-c4ccccc4)c3C)[nH]n2)c1,5.2,0,0,0,0,0
Cc1ccnc(NS(=O)(=O)c2ccc(NC(=O)/C=C/c3ccccc3Cl)cc2)n1,0,0,0,0,-,-
O=C(Cc1ccsc1)NCC1Cc2c(F)ccc(-c3ccncc3)c2O1 (stereo unspecified),16.8,0,0,0,0,0
COc1ccccc1OCCCC(=O)Nc1nnc(C2CCCCC2)s1,5.2,0,0,0,0,0
O=C(Nc1ccc2c(c1)OCO2)c1ccnc(N2CCC(N3CCOCC3)CC2)c1,5.7,0,0,0,0,0
CCN1CCc2c(sc(NC(=O)Cc3cccc4ccccc34)c2C(=O)OC)C1,0,0,0,0,-,-
O=C(CN1N=C(c2ccccc2)Cn2c(cc3ccccc32)C1=O)N1CCN2CCCC2C1 (stereo unspecified),0,0,0,0,-,-
Cc1ccc(S(=O)(=O)NCc2ccccc2)cc1,0,-,0,0,-,-
COc1ccccc1OCc1nnc(SCCN2CCOCC2)o1,5.9,0,0,0,0,0
Cc1cc(C)c(C(=O)Nc2ccc(F)c(Cl)c2)c(C)c1,0,0,0,0,-,-
CCC1CCCCN1c1ncnc(N)c1[N+](=O)[O-] (stereo unspecified),0,0,0,0,-,-
O=C1c2ccccc2C(=O)c2c1ccc(C(=O)OCC(=O)N1CCCC1)c2[N+](=O)[O-],0,0,0,0,-,-
Cc1ccc(NC(=O)c2nn3c(c2Br)NC(c2cccs2)CC3C(F)(F)F)cc1C (stereo unspecified),7.1,0,0,0,0,0
COc1ccc(C(=O)N2c3ccccc3CC2C)cc1OC (stereo unspecified),6.4,0,0,0,0,0
O=c1nc2s/c(=C\c3ccc(-c4ccc(F)cc4F)o3)c(=O)n2c2sc3c(c12)CCCC3,5.0,0,0,0,0,0
Cn1cc(CN2CCCC(CNS(=O)(=O)c3cccc4cccnc34)C2)cn1 (stereo unspecified),8.1,0,0,0,0,0
CC(=O)c1cccc(NC(=O)c2ccoc2C)c1,5.9,0,0,0,0,0
O=C1NC(=S)NC(=O)C1=Cc1cccc(OCc2ccc(C(=O)O)cc2)c1,0,0,0,0,-,-
CCN(CC)c1ccc(/C=N/NC(=O)COc2ccccc2)c(O)c1,8.1,0,0,0,0,0
COc1ccc(C(=O)Oc2ccc(/C=C3/C(=N)N4OC(C)=CC4=NC3=O)cc2)cc1,0,0,0,0,-,-
SMILES,GPR151 ag,TEAD-YAP inh,MITF inh,FBW7 act,GPR151 conf act,GPR119 ag
COc1ccc2[nH]cc(NC(=O)NCCCN3CCN(C)CC3)c(=O)c2n1,0,0,0,0,-,-
Cc1ccc(C(=O)Nc2ccc(-c3nc4ccccc4o3)cc2)c(Cl)c1,6.5,0,0,0,0,0
Cc1ccc(SCC(=O)c2ccc[nH]2)cc1C,0,0,0,0,-,-
CCOCCn1ccc2c(OCC(=O)NCCOC)cccc2c1=O,13.8,0,0,0,0,0
COc1cccc(NC(=O)CSc2nc3ccc(OC)cc3cc2C#N)c1,5.1,0,0,0,0,0
O=C(CCC1CCCCC1)NNC(=O)c1cnccn1,6.5,0,0,0,0,0
CCOc1ccc2nc(N3CCCN(Cc4ccccc4O)CC3)nc(C)c2c1,0,0,0,0,-,-
COc1cc(-c2cncc(-c3ccccc3N(C)C)n2)cc(OC)c1OC,0,0,0,0,-,-
CC(C)(C)n1nnnc1C(c1cccnc1)N1CCN(c2ccccc2F)CC1 (stereo unspecified),8.4,0,0,0,0,0
CC(C)OCCCNc1ncnc(N)c1[N+](=O)[O-],7.7,40,0,0,0,0
CCc1ccc(C(=O)Nc2ccc(I)cn2)cc1,0,0,0,0,-,-
O=C(O)CSc1nnc(-c2ccc3c(c2)OCO3)o1,0,0,0,0,-,-
CCn1nccc1C(=O)Nc1cc(-c2ccccc2)sc1C(=O)OC,0,0,0,0,-,-
Cc1ncc(CN2CCC3(CC2)NC(=O)c2ccccc2O3)n1C,4.9,0,0,0,0,0
COc1ccc(-c2nc(Nc3ccccc3)c3ncn(C4CCCCC4)c3n2)cn1,0,0,0,0,-,-
Nc1cccc(-c2nc(NCCCN3CCCC3=O)c3[nH]cnc3n2)c1,0,0,0,0,-,-
COc1ccc(N(C)S(=O)(=O)c2cccc(C(=O)OCC(=O)C(C)(C)C)c2)cc1,0,0,0,0,-,-
COc1cc(OC)cc(C(=O)Nc2nnn(C)n2)c1,0,0,0,0,-,-
Cc1ccc(NC(=O)NC23CC4CC(CC(C4)C2)C3)cc1,5.6,0,0,0,0,0
Cc1ccc(-c2nn(-c3ccccc3)cc2C2CC(c3ccc(F)cc3)=NN2c2ccccc2)o1 (stereo unspecified),0,0,0,0,-,-
CNc1c(NC(=O)c2ccco2)c(=O)oc2ccccc12,0,0,0,0,-,-
COc1ccc(CNC(=O)CN2C(=O)CCSc3ccccc32)cc1,0,0,0,0,-,-
O=C(Nc1ccc(N2CCOCC2)cc1)c1ccnc(N2CCC(N3CCOCC3)CC2)c1,0,0,0,0,-,-
Cc1cc(C)cc(N=C2NC(=O)/C(=C/c3ccc(OCc4ccc(Br)cc4)cc3)S2)c1,5.7,0,0,0,0,0
Oc1ccc(CN2CCN(c3ccc(F)cc3)CC2)c2cccnc12,0,0,0,0,-,-
SMILES,GPR151 ag,TEAD-YAP inh,MITF inh,FBW7 act,GPR151 conf act,GPR119 ag
N/C(=N\OC(=O)c1ccc(F)cc1)c1ccc(Cl)cc1,0,0,0,0,-,-
CCOc1cc(NC(=O)C2CCCO2)c(OCC)cc1NC(C)=O (stereo unspecified),15,0,0,0,0,0
COc1ccc(/C=C2\N=C(c3ccccc3OC)OC2=O)c(OC)c1,6.5,0,0,0,0,0
CC(=O)N1CCc2cc(C(=O)CN3CC(C)CC(C)C3)ccc21 (stereo unspecified),6.2,0,0,0,0,0
CC1(NC(=S)NC2CCS(=O)(=O)C2)CCS(=O)(=O)C1 (stereo unspecified),0,0,0,0,-,-
CCC(C(=O)OC)n1cnc2scc(-c3cccc([N+](=O)[O-])c3)c2c1=O (stereo unspecified),15,0,0,0,0,0

# Screens from PubChem BioAssay.
